In the library only some 27% were active in any assay of this set; here they are far more common.
CYP2C19 act: cytochrome P450 2C19 (human) activation | recombinant CYP2C19, luciferin-H EGE luminescence; hits give high values; 0 = fully inhibited enzyme, 1 = untreated enzyme | P33261 | activation factor at 5 µM | 96,000 tested, under 10 active;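 active = activation factor of at least 2 at 5 µM in the primary screen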;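 note: 0 = wells with 2.5 mM tranylcypromine and 1 = vehicle-only wells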
Target sequence (P33261 whole entry, looked up): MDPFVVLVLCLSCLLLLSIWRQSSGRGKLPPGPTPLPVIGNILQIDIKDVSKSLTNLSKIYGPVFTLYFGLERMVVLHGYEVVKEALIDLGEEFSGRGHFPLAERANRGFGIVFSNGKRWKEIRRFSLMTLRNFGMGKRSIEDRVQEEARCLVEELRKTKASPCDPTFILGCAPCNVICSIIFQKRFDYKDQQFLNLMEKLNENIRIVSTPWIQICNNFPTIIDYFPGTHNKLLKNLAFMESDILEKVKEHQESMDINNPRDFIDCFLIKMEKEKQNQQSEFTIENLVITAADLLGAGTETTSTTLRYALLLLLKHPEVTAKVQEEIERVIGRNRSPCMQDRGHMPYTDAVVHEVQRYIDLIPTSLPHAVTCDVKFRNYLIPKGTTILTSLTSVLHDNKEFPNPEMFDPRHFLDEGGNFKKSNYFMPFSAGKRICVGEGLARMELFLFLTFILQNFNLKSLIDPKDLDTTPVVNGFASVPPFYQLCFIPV
CYP2C19 inh: inhibitors of human CYP2C19 | CYP2C19 Supersomes, luciferin-H EGE luminescence, 30 min | inhibition, % at 5 µM | 96,000 compounds, 21% hits | AID 778;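 active = CYP2C19 inhibition above a set limit at 5 µM in the primary screen, cut at about 50% in these data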;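 note: plate controls were negative control wells for no effect and 2.5 mM tranylcypromine positive control for full effect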
CYP2C9 inhib: blocks human cytochrome P450 2C9 | CYP2C9 Supersomes, luciferin-H conversion, luminescence | 96,000 compounds, 20% hits | inhibition, % at 5 µM;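 active = blocking of liver enzyme CYP2C9 beyond about 50% at 5 µM, limit read from the data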
Cav3 T inh: inhibitors of human Cav3.2 T-type calcium channel | O95180 | Cav3.2-expressing cells, Fluo-4 calcium fluorescence FDSS; hits give low values | B-score at 10 µM | 100,000 compounds, 4% hits;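 active = single-dose well whose peak fluorescence ratio is a statistical outlier from its plate by either plate-standardised score or position-corrected B-score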
CYP2C9 activ: increases human cytochrome P450 2C9 activity | AID 1024 | activation factor at 5 µM | recombinant CYP2C9, luciferin-H conversion, luminescence; hits give high values; factor 1 = untreated enzyme, 0 = blocked | P11712 | 96,000 compounds, 1.4% hits;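 active = activation factor of 2 or more for CYP2C9 at a 5 µM dose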;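 note: 0 = sulfaphenazole-blocked wells and 1 = vehicle-only wells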
Active calls of the source: *; / = no result given.

SMILES	CYP2C19 act	CYP2C19 inh	CYP2C9 inhib	Cav3 T inh	CYP2C9 activ
COC(=O)c1c(NS(=O)(=O)c2ccc(C)cc2)sc2c1CCC(C)C2 (stereo not given)	/	/	/	-0.32	/
CC(C)NC(=O)c1onc(CSc2ccccc2)c1C(=O)O	0.9	8	33	0.96	0.7
Nc1nc(Cl)cc(Sc2ccc3ccccc3c2)n1	1	-3	12	0.1	0.9
CCOc1cc(-c2nc(-c3ccncc3)no2)cc(OCC)c1OCC	0.4	61*	77*	0.13	0.2
O=C(CSc1nnc(-c2ccco2)o1)NC1CC2CCC1C2 (stereo not given)	0.4	56*	18	1.4	0.8
CN1/C(=N\O)c2cccc3cccc1c23	0.3	70*	-77	-4.4*	1.8
CC(C)CSc1nc2c(=O)[nH][nH]c(=O)c2n1Cc1ccccc1	/	/	/	0.28	/
O=C(CSc1ccc(Cl)cc1)Nc1cccc(-c2nc3ncccc3o2)c1	1	4	51*	-1.2	0.5
CCOC(=O)CSc1snnc1-c1ccccc1	0.6	38	24	-0.73	0.8
CCCCNC(=O)COC(=O)c1cc(F)c(F)cc1Cl	/	/	/	0.39	/
O=C(O)C1C(c2ccccc2)C(C(=O)Oc2ccc(O)cc2)C1c1ccccc1 (stereo not given)	0.9	11	80*	0.3	0.2
CC(=O)Nc1cc2c(cc1C(=O)c1ccc(C)cc1)OCCO2	0.8	24	3	-5.2*	1
CCOC(=O)CNC(=O)CSc1nnc(-c2cccc(C)c2)n1-c1ccc(OC)cc1	0.3	69*	31	0.17	0.7
CCOC(=O)CC1C(=O)NCCN1S(=O)(=O)c1ccc(Cl)cc1Cl (stereo not given)	0.8	15	24	0.45	0.8
CC(=O)c1ccc(N2CCN(C(=O)C3(S(=O)(=O)c4ccc(Cl)cc4)CC3)CC2)cc1	0.9	12	16	0.51	0.8
COc1ccc(Br)cc1CNC(=O)C1CCN(S(=O)(=O)N2CCCC2)CC1	0.8	22	-164	0.59	2.6*
Cc1cc(C)cc(-n2c(C)cc(/C=N/NC(=O)CSc3ncccn3)c2C)c1	0.5	46	44	-6.8*	0.6
COc1ccccc1C(=O)Oc1ccc(C(C)(C)C)cc1	1	-2	-2	-0.66	1
O=[N+]([O-])c1cc(-n2cnnn2)ccc1N1CCC(Cc2ccccc2)CC1	0.6	42	62*	-0.017	0.4
CCOC(=O)CSc1nnnn1-c1cc(OC)c(Cl)cc1OC	0.8	23	0	0.29	1
CC(=O)Nc1nc(COc2ccc3ccccc3c2)cs1	0.6	37	-13	0.12	1.1
COc1ccc(-c2nnn(CC(=O)N(Cc3ccccc3Cl)C(C(=O)NCC3CCCO3)c3ccco3)n2)cc1 (stereo not given)	0.9	7	43	0.086	0.6
Cc1nn(C(C)C(=O)NCC2CCCO2)c(=O)c2cc3occc3n12 (stereo not given)	1	3	-14	/	1.1
O=C1[C@H](CC[C@H](O)c2ccc(F)cc2)[C@@H](c2ccc(O)cc2)N1c1ccc(F)cc1	/	/	/	-4.1*	/
COc1ccc(OC)c(CCNC(=O)C2CCN(c3nnc(-n4cccc4)s3)CC2)c1	0.1	93*	65*	0.83	0.3
SMILES	CYP2C19 act	CYP2C19 inh	CYP2C9 inhib	Cav3 T inh	CYP2C9 activ
CS(=O)(=O)N(CC(=O)NCCSCc1cccc(Cl)c1)c1ccc2c(c1)OCO2	0.1	88*	82*	/	0.2
O=C1Nc2cc(Cl)ccc2Nc2cscc21	/	/	/	-2.1	/
c1ccc(-c2nn3nnnc3c3ccccc23)cc1	0.5	52*	-18	0.073	1.2
CCc1ccccc1NC(=O)CSc1nc2ccccc2n1CC(=O)N(C)C	0.2	79*	56*	-0.75	0.4
CCOC(=O)c1ccc(NC(=O)CSc2nnnn2C2CCCCC2)cc1	/	/	/	-0.026	/
CC1CCN(c2oc(-c3ccccc3Cl)nc2C#N)CC1	0.1	86*	87*	-0.67	0.1
CCOC(=O)CN1C(=O)N[C@@H](c2cccc(C(F)(F)F)c2)[C@@H](C(=O)OC)[C@H]1C	/	/	/	-0.054	/
